# In the library only some 4.1% were active in any assay of this set; here they are far more common.
# hgDAF-12 ag: activates the H. glycines DAF-12 receptor ligand-binding domain; AID 687014; HEK293 GAL4-hgDAF12 UAS-luciferase reporter, agonist luminescence; normalized to butyrate control; actives 1.8% (n = 370,000); activation, % at 6.8 µM;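 active means activation above a cutoff set at the mean of all screened compounds plus 3 SD, cut at about 10% in these data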
# DAX1 inh-1: NR0B1 (DAX1) inhibition; P51843; HEK293 Gal4-DAX1 luciferase reporter, luminescence; AID 504766; inhibition, % at 6.75 µM; actives 0.99% (n = 340,000);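 active means inhibition above the mean over all tested compounds plus 3 SD, cut at about 4.2% in these data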;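 further: inhibition shows as a rise in luminescence from relieved DAX1 repression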
# Target sequence (P51843 207-470 limits assumed): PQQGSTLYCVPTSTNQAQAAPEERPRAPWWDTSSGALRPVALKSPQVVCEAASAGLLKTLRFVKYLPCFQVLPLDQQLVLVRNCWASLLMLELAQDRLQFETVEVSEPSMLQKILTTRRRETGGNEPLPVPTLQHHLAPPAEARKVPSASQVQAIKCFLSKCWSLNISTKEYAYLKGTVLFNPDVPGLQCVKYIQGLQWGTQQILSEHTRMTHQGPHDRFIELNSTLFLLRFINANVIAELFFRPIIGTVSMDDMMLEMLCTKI
# DAX1 inh-2: DAX1 (NR0B1) inhibition, primary screen. HEK293T StAR-luciferase reporter, SF-1/DAX-1 repression relief. actives 1.1% (n = 370,000). AID 652010. inhibition, % at 6.8 µM;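 active means inhibition above the mean over all tested compounds plus 3 SD, cut at about 3.6% in these data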;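 further: higher inhibition means more luminescence from relief of DAX-1 repression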
# hcDAF12 agonist: activates DAF-12 receptor from parasite H. contortus. HEK293 hcDAF-12 lit1-tk-luc reporter, luminescence; 0% DMSO, 100% Δ7-dafachronic acid. activation, % at 6.8 µM. actives 1.4% (n = 370,000). AID 652067;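 active means activation above the mean of all tested compounds plus 3 SD, cut at about 5.5% in these data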
# ssDAF-12 act: S. stercoralis DAF-12 activation, primary screen | actives 1% (n = 370,000) | HEK293 ssDAF-12/GRIP1 lit1-tk-luc reporter, luminescence; % of 3 µM dafachronic acid response | AID 652126 | activation, % at 6.8 µM;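 active means activation above the mean over all tested compounds plus 3 SD, cut at about 0.9% in these data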
# A number is an active result; - = inactive; . = no result given.
SMILES,hgDAF-12 ag,DAX1 inh-1,DAX1 inh-2,hcDAF12 agonist,ssDAF-12 act
CCN(CC)CCCNC(=O)C1CCN(c2ncnc3c2sc2cccc(F)c23)CC1,-,-,-,-,1.0
COc1cccc(CC2(CO)CCCN(Cc3ccc(CO)o3)C2)c1 (stereo not given),-,-,-,-,-
Cc1cc(=O)oc2cc(NC(=O)c3ccccc3Cl)ccc12,13,-,-,-,-
O=C(NC(=S)Nc1cccnc1)c1cc2ccccc2o1,11,-,-,-,-
COc1cccc(-c2nnn(CC(C)=O)n2)c1,11,-,-,-,-
COc1cc(/C=N/NC(=O)c2cccnc2)cc2c1OCO2,-,-,4.1,-,-
N#CC1CCN(c2nc(-c3ccc(Br)cc3)cs2)CC1,-,.,.,-,-
Cc1nc(N[C@@H](Cc2c[nH]c3ccccc23)C(=O)O)c2oc3ccccc3c2n1,-,.,-,5.9,-
O=C(N/C(=C/C=C/c1ccccc1)C(=O)N1CCOCC1)c1ccccc1Cl,-,-,-,6.0,-
CC(=O)Nc1ccc(CNc2ncnc3ccc(-c4c(C)noc4C)cc23)cc1,-,-,-,6.3,1.2
O=[N+]([O-])c1cc2c(cc1CN1CCN(CCOCCO)CC1)OCO2,-,4.4,-,-,-
CC(C)c1ccc(C2OCC(C)([N+](=O)[O-])CO2)cc1 (stereo not given),-,-,3.9,-,-
COC1=C[C@H](C(=O)NCc2ccccc2)[C@H](C)[C@@H](c2ccccc2)CC1=O,-,.,-,-,-
Cc1cccnc1NC(=S)Nc1ccc(Cl)c(Cl)c1,-,-,-,-,-
N/C(=N/OC(=O)c1cccc([N+](=O)[O-])c1)c1cccc([N+](=O)[O-])c1,-,-,-,-,-
COC(=O)C(Cc1c[nH]c2ccccc12)NC(=O)c1cccc(S(=O)(=O)N2CCCCC2)c1 (stereo not given),-,-,-,-,-
Cc1cccc(NC(=S)N/N=C/c2cccc(O)c2)c1C,-,-,-,-,-
CC(=O)N1N=C(c2ccc(Br)cc2)OC12CCCC2,-,4.4,-,-,-
COc1ccc(Cl)cc1NC(=O)COC(=O)Cc1cc(OC)c(OC)c(OC)c1,-,-,-,-,2.8
CCN(CC)C(=O)c1cc2sc3ccccc3c2s1,12,-,-,-,-
COc1ccc(C(N)=S)cc1,-,4.3,-,-,-
Fc1ccc(N2CCN(c3nc(-c4ccco4)cc(C(F)(F)F)n3)CC2)cc1,-,-,-,-,-
Fc1ccc(C2=Nn3c(nnc3C3CCCCC3)SC2)cc1,-,.,-,-,-
Cc1ccc(-c2ccc(SCC(=O)NC3CCCC3)nn2)cc1,-,-,-,-,-
Cc1ccc(-c2onc3ccc(C=O)cc23)cc1,13,-,-,-,-
SMILES,hgDAF-12 ag,DAX1 inh-1,DAX1 inh-2,hcDAF12 agonist,ssDAF-12 act
Cc1onc(-c2ccc(Cl)cc2)c1-c1ccn(S(=O)(=O)c2ccccc2Cl)n1,-,.,-,-,-
Cc1ccc(C2=NN(C(=O)CCCC(=O)O)C(c3ccco3)C2)cc1 (stereo not given),-,-,-,-,1.1
Cc1ccccc1C(=O)N(C)[C@H]1C[C@H]2c3[nH]c4c(-c5ccc6c(c5)OCO6)cccc4c3CCN2C[C@H]1[C@H](C)O,-,.,-,-,-
COc1cccc(C(=O)Nc2cccc3cccnc23)c1OC,.,4.3,.,.,.
O=C(CSc1nnc(-c2cnccn2)n1-c1ccccc1)Nc1ccc2cn[nH]c2c1,-,.,-,-,-
Cc1ccc([N+](=O)[O-])c2c1C(N1CC(C)OC(C)C1)C(C)(C)O2 (stereo not given),-,-,-,-,14.8
CCCN1CCC(=O)N(CCSc2ccccc2)CC1,10.6,-,-,-,-
O=c1[nH]c2ccc(NS(=O)(=O)c3ccc(Cl)cc3)cc2[nH]1,-,5.0,-,-,-
O=C(Nc1ccccc1)SC1CCCCC1,12.4,-,-,-,-
O=C(/C=C\c1ccco1)c1ccc(NC(=O)c2ccco2)cc1,10.6,-,-,-,-
CN(C)c1ccc(NC(=O)Nc2ccc3c(c2)nnn3C)cc1,-,6.5,-,-,-
CCCCCCCCN1CN2Cc3ccc(C)cc3C2CS1(=O)=O (stereo not given),-,.,-,-,-
CCc1cccc(Nc2cc(C)nc3nc(C)nn23)c1,-,4.3,-,-,-
COc1ccc(C(=O)CSc2nc(C)cc(=O)[nH]2)cc1,-,-,-,-,-
CC(C)c1ccc(CNc2ccc([N+](=O)[O-])cn2)cc1,12,-,3.9,-,-
Cc1c(C(=O)Nc2cccc(F)c2)cnn1-c1ccccc1,10.4,-,-,-,1.6
COC(=O)[C@]12C[C@H](CC(=O)NCC3CCCCC3)C(=O)N(Cc3cccc4ccccc34)C1=C[C@H](C(C)C)O[C@@H]2C1CC1,-,.,-,-,-
S=c1[nH]nc(-c2ccco2)n1-c1ccccc1Cl,-,-,4.3,-,-
COCCN1C(=O)C2=C(C1=O)C1N(C)c3ccccc3[C@@]13C[C@@H](CO)N(S(=O)(=O)c1ccc(OC)cc1)C3=N2 (stereo not given in full),-,.,-,-,-
COc1ccc(-c2csc(Nc3ccccc3)[n+]2Cc2ccccc2)cc1,-,-,-,-,0.9
Clc1ccc(-c2csc(N3CCOCC3)n2)cc1,-,-,-,-,-
Nc1ccn([C@@H]2O[C@H](C(=O)N[C@H](Cc3ccccc3)C(=O)N[C@H]3CCCCNC3=O)[C@@H](O)[C@H]2O)c(=O)n1,-,.,-,-,-
CCOC(=O)CC(=O)CSc1nc2cc(C)ccc2cc1C,-,-,-,6.4,-
O=C(NCc1ccccc1)c1cccc(COc2ccccc2Cl)c1,-,-,-,-,-
Clc1ccccc1CSc1cc2c(nn1)-c1ccccc1CC2,11,-,-,-,-
SMILES,hgDAF-12 ag,DAX1 inh-1,DAX1 inh-2,hcDAF12 agonist,ssDAF-12 act
CC1=C(C(=O)c2ccccc2)C(c2ccc(O)cc2)NC(=S)N1 (stereo not given),-,4.4,-,-,-
CC(C)C[C@H]1COc2cc(Br)ccc2S(=O)(=O)N1Cc1cn(Cc2ccco2)nn1,-,.,-,-,-
COc1cccc(-c2cc(C(=O)NC3CCCCC3)no2)c1,-,-,-,-,-
CCCCCCCCN1C(=O)[C@@H](CC(=O)N2CCC(c3ccccc3)CC2)C[C@@]2(C(=O)OC)C1=C[C@H](C(C)C)O[C@@H]2C1CC1,-,.,-,-,-
Cc1ccc(-c2csc(-c3ccncc3)n2)cc1,11,-,-,-,-
O=C(Nc1cc(Cl)ccc1Oc1ccccc1)c1ccccc1F,-,-,-,-,-
COc1ccccc1OCc1nnc(SCC(=O)Nc2ccc(N3CCOCC3)cc2)n1C,-,4.8,-,-,-
O=[N+]([O-])c1ccc(NCc2ccc(Cl)cc2)nc1,-,-,-,-,-
O=C(CSc1nc2ccccc2[nH]1)c1c[nH]c2ccccc12,-,-,-,-,-
